SARS PLP yeast: SARS-CoV PLP inhibition in yeast; 0.19% of 330,000 active; AID 485353; Potency, µM (top dose mostly 32.9 µM), usual class: activators; S. cerevisiae expressing SARS-CoV PLpro, growth rescue; calls by dose curve; note: nearly all actives have a fitted effect of over 55% in size
Pf growth 48h: P. falciparum growth inhibition at 48 hours (one generation). AID 504832. 5.9% of 310,000 active. P. falciparum luciferase growth in erythrocytes, 48 h. Potency, µM (highest dose often 28.7 µM), actives largely listed as inhibitors
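Parasite viability was followed by luminescence of a genomically integrated firefly luciferase. Cultures held 0.1% parasitemia at 2% hematocrit (final), incubated under 5% CO2 at 37 C.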
AMA1 RON2 block: disrupts binding of P. falciparum AMA1 to RON2; 0.2% of 360,000 active; AID 720542; AlphaScreen AMA1-biotinylated RON2 peptide binding; Potency, µM (titrated, usually from 58.2 µM), most hits filed as inhibitors; note: nearly all actives have a fitted effect of over 45% in size
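AMA1 (3D7) with his tag at 25 nM final met compounds first, then biotinylated RON2 peptide at 25 nM; detection used donor plus acceptor beads, 10 µg/mL apiece, read by AlphaScreen after 30 min at room temperature.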
Pf growth 96h: inhibits malaria parasite growth, 96 h | P. falciparum luciferase reporter growth, 96 h | 6.9% of 320,000 active | Potency, µM (doses to about 28.7 µM), usual class: inhibitors | AID 504834
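P. falciparum expressing integrated firefly luciferase, in erythrocytes at 2% hematocrit, 0.05% parasitemia, incubated with compounds 96 h at 37 C, 5% CO2. Growth inhibition read as loss of luminescence; two-generation exposure targets delayed-death apicoplast inhibitors.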
Each line names hits and unclear results; the compound was inactive in the other large screens. Sampled rows, rich in hits. Any-hit rate of the full collection: about 9.4%. Unless noted, calls come from the whole dose curve; as a rule, active = well fitted curve in the direction sought with a large enough effect; inconclusive = small, poorly fitted or top-dose-only effect, or another doubt; inactive = no such curve, though single readings can be large; an effect the other way counts as inactive or inconclusive.

CCS(=O)(=O)Nc1cccc(C2=NN(S(=O)(=O)CC)C(c3cccs3)C2)c1 (centres undefined)	Pf growth 48h inconclusive, Pf growth 96h 13.1µM
COc1ccc2[nH]c(C(=O)N/N=C/c3ccccc3OC)cc2c1	Pf growth 96h inconclusive (no result: Pf growth 48h)
Fc1ccc(C2CC(c3ccco3)=Nc3ccccc3S2)cc1 (centres undefined)	none
COc1cccc(NC(=O)Cc2cccs2)c1	none
Cc1ccc(CN(C(=O)c2ccco2)C2CCS(=O)(=O)C2)cc1 (centres undefined)	none
C/C=C/C(=O)NCCc1ccc(OC)c(OC)c1	none
Nc1nc(N)c2cc(Sc3ccc4ccccc4c3)ccc2n1	Pf growth 48h 0.0074µM, Pf growth 96h inconclusive
c1ccc2c(c1)c1ccccc1n2CN1CCOCC1	none
COc1ccc(NC(=S)NN2CCOCC2)cc1OC	Pf growth 96h inconclusive
COc1ccc(N(C)S(=O)(=O)c2cccc(C(=O)Nc3nc(C)cs3)c2)cc1	Pf growth 48h 13µM, Pf growth 96h inconclusive
CC1CCN(S(=O)(=O)c2ccc3c(c2)CCC(=O)N3CC(=O)Nc2cccc(C#N)c2)CC1	Pf growth 48h 11.7µM, Pf growth 96h inconclusive (no result: AMA1 RON2 block)
CC1Oc2ccccc2C=C1/C=N/NC(=O)c1ccccc1 (centres undefined)	Pf growth 48h 2.94µM, Pf growth 96h inconclusive
Cc1ccc(C(C)(C)C)cc1S(=O)(=O)N1CCC(C(=O)N2CCN(c3ccc(O)cc3)CC2)CC1	Pf growth 48h 3.7µM, Pf growth 96h 10µM
CC(C)CC(NC(=O)OC(C)(C)C)c1cn([C@@H](CCCCNC(=O)OC(C)(C)C)C(=O)N2CCN(C(=O)OC(C)(C)C)CC2)nn1 (some centres undefined)	Pf growth 48h inconclusive, Pf growth 96h 3.7µM
Cc1nc(Sc2nnnn2C)c2c3c(sc2n1)CCC3	none (no result: Pf growth 48h)
Cc1cc(NS(=O)(=O)c2ccc(NC(=O)/C=C/c3ccc(C)o3)cc2)nc(C)n1	Pf growth 96h 7.38µM
O=C(NC(=S)NC(c1ccccc1)c1ccncc1)c1ccccc1 (centres undefined)	Pf growth 48h inconclusive, Pf growth 96h 9.3µM
C=CCn1c(=N)n(CC(=O)c2ccc(Br)s2)c2ccccc21	Pf growth 48h 11.7µM, Pf growth 96h 13.1µM
O=C1NC[C@H](Cc2ccccc2)N(CC2CCN(CCc3ccc(-c4ccccc4)cc3)CC2)C1=O	none (no result: SARS PLP yeast, Pf growth 48h, Pf growth 96h)
Cc1nccc2[nH]c(=O)c(C(=O)NC3CCCCC3C)cc12 (centres undefined)	Pf growth 48h inconclusive, Pf growth 96h 3.3µM
CCN(CCO)CCCC(C)Nc1ccnc2cc(Cl)ccc12 (centres undefined)	Pf growth 48h 0.15µM, Pf growth 96h 0.17µM (no result: SARS PLP yeast, AMA1 RON2 block)
COc1cccc(C2CC(c3cccs3)=NN2C(=O)CSC2=NN3CCCC(=O)N=C3S2)c1OC (centres undefined)	Pf growth 48h 7.4µM, Pf growth 96h 0.47µM
O=C(Nc1nnc(SCCC2OCCO2)s1)C1CC(=O)N(c2ccccc2)C1 (centres undefined)	Pf growth 96h inconclusive
CCOC(=O)c1cc(C)n(Cc2cccc(OC)c2OC)c1C	Pf growth 48h inconclusive, Pf growth 96h 2.3µM
CC1=C(CC(=O)c2ccccc2)C(=O)c2ccccc2C1=O	Pf growth 48h 0.74µM, AMA1 RON2 block inconclusive, Pf growth 96h 0.83µM
O=C(CCc1nnc(CCC2CCCCC2)o1)NCCn1cccn1	none
COc1ccc(NC(=O)c2nc[nH]c2C(=O)N[C@@H](CC(C)C)C(=O)OC(C)(C)C)cc1	Pf growth 48h 10.4µM, Pf growth 96h inconclusive
COc1ccc([C@@H]2CC=C(C(=O)O)[C@H](c3ccc(F)cc3)N2S(=O)(=O)c2ccc(C)cc2)cc1OC	Pf growth 48h inconclusive, Pf growth 96h 10µM
O=C(c1ccc(Cl)cc1Cl)N1CCOCC1	none (no result: SARS PLP yeast, Pf growth 48h, Pf growth 96h)
COc1ccc(Cn2nnnc2CN2CCOCC2)cc1	Pf growth 96h 13µM
CN1CCc2c(OCC(=O)N3N=C(c4cccs4)CC3c3ccc(F)cc3)cccc2C1=O (centres undefined)	Pf growth 48h inconclusive, Pf growth 96h inconclusive
CCCCN1/C(=C/c2ccc3ccccc3[n+]2CC)Sc2ccccc21	Pf growth 48h 2.9µM
COc1cccc(NC(=O)CSc2ccc3nnc(CCNC(=O)c4ccccc4)n3n2)c1	Pf growth 96h 10µM
Fc1ccccc1N1CCN(CCCc2ccccc2)CC1	Pf growth 96h 12µM
C[C@](N)(Cc1ccc(O)c(O)c1)C(=O)O	AMA1 RON2 block 11µM, Pf growth 96h inconclusive
Cc1cnc(CN2CCc3c([nH]c4ccccc34)C2CC(C)C)[nH]1 (centres undefined)	Pf growth 48h 13µM
Cc1ncsc1C(=O)Nc1cccc(C(F)(F)F)c1	none
CCCN1CC=C2C(C#N)=C(N)C(C#N)(C#N)C(c3cccc(OC)c3OC)C2C1 (centres undefined)	Pf growth 48h inconclusive (no result: Pf growth 96h)
O=c1c(F)cn(C2CCCO2)c(=O)n1Cc1c(Cl)cccc1Cl (centres undefined)	Pf growth 96h 13.1µM (no result: Pf growth 48h)
CCCN1Cc2cccc(C(=O)Nc3ccc4c(c3)OCCO4)c2C1=O	none (no result: Pf growth 48h)
CCN1Cc2c(cc(OC)c(OC)c2OC)-c2ccccc2S1(=O)=O	none (no result: Pf growth 48h, Pf growth 96h)
COc1ccc(-c2cc3c(c4c2ccn4C)C2CCC3C2)cc1F (centres undefined)	none (no result: SARS PLP yeast, Pf growth 48h, Pf growth 96h)
CN(C)CCCN(C(=O)c1ccc2ccccc2c1)c1nc2cc3c(cc2s1)OCO3	Pf growth 48h inconclusive, Pf growth 96h 10µM
COC(=O)Cc1ccc2oc(-c3cccnc3)nc2c1	none
O=C(O)c1ccccc1-c1ncc(-c2ccccc2)o1	none (no result: SARS PLP yeast, Pf growth 48h, Pf growth 96h)
CC(C)OC(=O)CC(NC(=O)OC(C)(C)C)c1ccccc1 (centres undefined)	none
Cc1ccc2nc(SCC(=O)NCC3CCCO3)c(C#N)cc2c1 (centres undefined)	none (no result: Pf growth 96h)
Cc1cc(NC(=O)CSc2nc3cc(Cl)ccc3o2)no1	Pf growth 48h 8.3µM
COc1ccc(/C(O)=C2\C(=O)C(=O)N(c3cc(C)on3)C2c2ccc(OC)c(OC)c2)cc1OC (centres undefined)	Pf growth 96h inconclusive
CC(=O)[C@H]1CC[C@@H](c2ccccc2)N(S(=O)(=O)c2ccc(C)cc2)C1	none (no result: SARS PLP yeast, Pf growth 48h, Pf growth 96h)
Cc1ccc2nc(=O)c(NNc3ccccc3)cnc2c1	none
COc1ccc(C(=O)Oc2ccc(/C=N/NC(=O)c3ccccc3OC)cc2[N+](=O)[O-])cc1	none
Cc1cccc(N(Cc2ccccc2)C(=O)Cc2ccc(S(=O)(=O)N3CCOCC3)s2)c1	Pf growth 48h 13.1µM, Pf growth 96h inconclusive
O=C(CSc1nnc(NC(=O)C2CC2)s1)Nc1cccc(F)c1	Pf growth 96h 2.9µM
CSc1ccc(CNCc2ccco2)cc1	none
CCn1c(=O)c2cc(C(=O)N(C)c3ccc(OC)cc3OC)sc2c2ccccc21	Pf growth 48h inconclusive, Pf growth 96h 10.4µM
